Screens as filed in PubChem.
This is a sample that favours compounds with a hit; in the whole collection about 2.5% have one here.
ClpP mod: qHTS Assay for Activators of ClpP. purified B. subtilis ClpP, FRET peptide cleavage, 20 min. ATP-dependent Clp protease proteolytic subunit (Bacillus subtilis (strain 168)), P80244. 340,000 compounds, 1.9% hits. Potency, µM (doses to about 57.5 µM), for the others: at the highest dose activity change, negative = active; active means well fitted falling curve with a large enough effect; inconclusive means small, poorly fitted or top-dose-only effect; inactive means no such curve, though single readings can be large or run the other way; further: potency means the concentration at half of the fitted maximal effect; the source files actives as falling curves though it sought activators and does not explain the sign; nearly all actives have a fitted effect of over 65% in size
Target sequence (P80244 whole entry, looked up): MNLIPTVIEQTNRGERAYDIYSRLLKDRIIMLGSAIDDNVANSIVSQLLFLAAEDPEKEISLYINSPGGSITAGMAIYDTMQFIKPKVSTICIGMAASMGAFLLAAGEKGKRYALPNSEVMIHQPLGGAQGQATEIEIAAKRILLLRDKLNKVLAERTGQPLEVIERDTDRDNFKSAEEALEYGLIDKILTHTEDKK
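ClpP 10 microg/mL final, pH 8 Tris/KCl buffer with BSA, glycerol, Tween-20; compound pinned in; FRET-FV substrate; RT 20 min; Ex320/Em430; ΔFRET vs ADEP 5.8 microM, DMSO, no enzyme.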
miR-21 reporter: qHTS Assay for Modulators of miRNAs and/orActivators of miR-21 | HeLa miR-21 FLuc reporter, luciferase, 48 h | Potency, µM (series often up to 38.3 µM), inactives show at the highest dose activity change, positive = activation, hits mostly activators | 340,000 tested, under 10 active;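 further: % of control where 0% means no effect; miR-21 action dims this reporter so a rising signal means less miR-21 action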
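HeLa miR-21-FLuc reporter line, endogenous miR-21; 2000 cells/well in DMEM/10% FBS; compound titration up to ~40uM final, 48 h, 37 degree Celsius; luciferase detection reagent, 15 min lysis, CCD luminescence.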
rTrxR1 inhibitor: qHTS Assay for Inhibitors of Mammalian Selenoprotein Thioredoxin Reductase 1 (TrxR1): qHTS. recombinant rTrxR1, NADPH fluorescence consumption, selenite substrate. Potency, µM (highest dose often 114 µM), for inactives: top-dose activity change, negative = inhibition, hits mostly inhibitors. 390,000 compounds, 1% hits. AID 588453, 2011; further: potency means the concentration at half of the fitted maximal effect; on the % scale 0 is the no-effect control and ±100 the full control effect; nearly all actives have a fitted effect of over 65% in size
Target sequence (O89049 whole entry, looked up): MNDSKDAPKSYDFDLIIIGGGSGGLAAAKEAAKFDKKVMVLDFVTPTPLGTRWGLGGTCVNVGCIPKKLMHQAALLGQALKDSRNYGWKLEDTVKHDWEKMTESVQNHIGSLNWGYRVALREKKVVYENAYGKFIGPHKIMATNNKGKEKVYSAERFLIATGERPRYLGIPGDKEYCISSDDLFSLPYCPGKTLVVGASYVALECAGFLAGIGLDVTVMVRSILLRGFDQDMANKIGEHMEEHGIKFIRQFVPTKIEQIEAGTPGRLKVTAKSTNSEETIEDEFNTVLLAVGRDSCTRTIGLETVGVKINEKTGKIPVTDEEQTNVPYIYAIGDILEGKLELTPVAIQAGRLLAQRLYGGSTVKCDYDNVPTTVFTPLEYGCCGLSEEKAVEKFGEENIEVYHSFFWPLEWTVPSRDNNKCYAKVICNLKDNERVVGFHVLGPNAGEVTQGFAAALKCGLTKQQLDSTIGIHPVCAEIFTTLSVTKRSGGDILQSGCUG
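Rat TrxR1 (90 nM in the dispensed reagent) was pre-reduced with 400 uM NADPH for 5 min at room temperature, then incubated with compound for 15 min. After 400 uM selenite was added, NADPH fluorescence (Ex 340/Em 450 nm) was followed for 8 min.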
TrxR1 substrate: qHTS Assay for Substrates of Mammalian Selenoprotein Thioredoxin Reductase 1 (TrxR1): qHTS; Thioredoxin reductase 1, cytoplasmic (Rattus norvegicus), O89049; purified TrxR1 substrate turnover, NADPH consumption readout; Potency, µM (highest dose often 114 µM), for inactives: top-dose activity change, negative = substrate turnover; 390,000 compounds, 0.01% hits; further: potency means the concentration at half of the fitted maximal effect; on the % scale 0 is the no-effect control and ±100 the full control effect; nearly all actives have a fitted effect of over 50% in size
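Rat TrxR1, dispensed at 90 nM, was prereduced with 400 uM NADPH (final) for 5 min at ~22 deg C, then incubated with compound 15 min before 400 uM selenite. A first-read NADPH fluorescence drop versus no-compound background flagged substrates.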
Apoferritin bind: qHTS Assay for Identification of Novel General Anesthetics; Ferritin light chain (Equus caballus), P02791; apoferritin/1-aminoanthracene competitive binding, fluorescence; Potency, µM (titrated, usually from 77.5 µM), inactives show top-dose activity change, negative = displacement, usual class: inhibitors; 350,000 compounds, 0.074% hits; further: potency means the concentration at half of the fitted maximal effect; on the % scale 0 is the no-effect control and ±100 the full control effect; nearly all actives have a fitted effect of over 20% in size
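Horse-spleen apoferritin (10 uM) in 50% saturated 1-aminoanthracene in PBS was incubated 10 min at room temperature with compound. Fluorescence (ex 380, em 535 nm) was normalized to free and bound 1-AMA, with concentration-response fitted by a four-parameter Hill equation.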
Numbers without * were called inactive; ? = inconclusive; nt = not tested or not shown; ! = not confirmed by another sample; [ ] = dose if it differs, or a comment. Unless noted, the call rests on the fitted dose curve; in most records, active means well fitted curve in the direction sought with a large enough effect; inconclusive means small, poorly fitted or top-dose-only effect, or another doubt; inactive means no such curve, though single readings can be large; an effect the other way counts as inactive or inconclusive.

SMILES	ClpP mod	miR-21 reporter	rTrxR1 inhibitor	TrxR1 substrate	Apoferritin bind
Cc1cccc(OC(=O)c2cc(-c3ccc4c(c3)OCCO4)on2)c1	25µM*	17%	2%	-3%	?
Cn1c(SCC(=O)N/N=C/c2ccco2)nc2ccccc21	1%	-5%	20%	-2%	?
Cc1ccc2cc3c(nc2c1)N(Cc1ccco1)CC3	28µM*	-20%	-2%[57.1 µM]	29%[57.1 µM]	-12%
COc1ccc(/C=C/C(=O)Nc2cccc(S(=O)(=O)N3CCOCC3)c2)cc1OC	28µM*	nt	22%[57.1 µM]	3%[57.1 µM]	nt
O=c1[nH]c2c(-c3nc(-c4ccc(F)cc4)cs3)c(O)cn2c2ccc(Br)cc12	-4%	nt	8%	3%	nt
CCCN(CCC)C(=O)CC(c1ccc(F)cc1)c1ccco1 (stereo not drawn)	0%	-1%	35µM*	0%	?
O=C(Cc1c(O)c2ccccc2[nH]c1=O)NC1CCCCCC1	20µM*	-10%	22%	29%	-12%
CCOC(=O)c1c(NC(=O)c2ccccc2C(=O)O)sc2c1CCCC2	-1%	5%	3%[57.1 µM]	4%[57.1 µM]	-9%
CC(=O)c1ccc(OCc2cc(C(=O)N3CCCCCCC3)no2)cc1	-3%	-12%	-12%	-13%	5µM*
COc1ccc(C=C2C=C(C(C)(C)C)C(=O)C(C(C)(C)C)=C2)cc1OC	nt	6%	11µM*	1%	?
COc1cccc(NC(=S)NC(=O)c2cncc(Br)c2)c1	-1%	nt	?	-9%	nt
Cc1ccc(S(=O)(=O)NCc2ccccc2)cc1C(=O)N(C)Cc1ccc(F)cc1	1%	12%	-4%	-13%	-23%
COCCn1c(N)c(S(=O)(=O)c2cccs2)c2nc3ccccc3nc21	32%	0%	29%	595%	422%
O=C(/C=C/c1ccccc1)Nc1nc(-c2cccs2)ns1	25%	-18%	21%	8%	3%
CCOC(=O)c1ccccc1NC(=O)N1CCC(CN2CCCCC2)CC1	?	-1%	14%	22%	6%
CNc1ccccc1C(=O)OC(C)C(=O)Nc1ccc(Cl)cn1 (stereo not drawn)	25µM*	15%	-11%	153%	393%
O=C(NCc1ccc(Cl)cc1)C(=O)NCC(c1ccc2c(c1)OCO2)N1CCOCC1 (stereo not drawn)	-1%	-2%	24%[57.1 µM]	0%[57.1 µM]	-9%
N#Cc1c2n(c3c(-c4ccccc4)ncnc13)CCC2	32µM*	-12%	12%[57.1 µM]	20%[57.1 µM]	-9%
Cc1cccc(-c2cc(C(=O)NCc3ccccn3)c3ccccc3n2)c1	-1%	-2%	-12%	10%	-7%
C=C(C)COc1ccc(-c2nc(N)ncc2-c2ccc(OC)cc2)c(O)c1	nt	13%	nt	nt	-14%
Cc1ccc(/C=C2\CCCC3=C2NC(=S)NC3c2ccc(C)cc2)cc1 (stereo not drawn)	16µM*	-8%	?	-12%	-13%
Cc1cccnc1NC(=S)NC(=O)c1cncc(Br)c1	20%	-34%	32µM*	10%	-13%
CCOC(=O)c1c(S(=O)(=O)NCC(=O)Nc2cccc(SC)c2)c(C)n(C)c1C	0%	?	7%[57.1 µM]	2%[57.1 µM]	?
Cc1ccccc1OC(=O)c1cc(-c2ccc3c(c2)OCCO3)on1	32µM*	1%	9%	-2%	-8%
Cc1nn(-c2ccccc2)c2nc(-c3ccco3)cc(C(=O)O)c12	-23%	-5%	?	-18%[57.1 µM]	-4%
SMILES	ClpP mod	miR-21 reporter	rTrxR1 inhibitor	TrxR1 substrate	Apoferritin bind
Cc1ccc(NC(=O)C2CCCN2S(=O)(=O)c2cccc3cccnc23)cc1 (stereo not drawn)	-1%	-13%	-3%	-7%	-3%
CCOc1ccc(Sc2cc(C(=O)NC(C)c3ccccc3)c3ccccc3n2)cc1 (stereo not drawn)	20%	-1%	12%[57.1 µM]	-1%[57.1 µM]	-11%
Fc1cnc(N2CCN(c3ccccc3)CC2)nc1N1CCN(c2ccccc2)CC1	32µM*	-10%	10%	2%	-4%
c1ccc(-c2ccc(-c3nc(-c4cccnc4)no3)cc2)cc1	14µM*	-50%	-17%[2.29 µM]	18%[57.1 µM]	-11%
Cc1ccc(-c2csc(NC(=O)c3cccc(N4C(=O)CCC4=O)c3)n2)o1	-1%	15%	20µM*	2%	-11%
O=C(CSC1=Nc2ccccc2C2=NC(CC(=O)NC3CCCCC3)C(=O)N12)Nc1ccc(F)cc1 (stereo not drawn)	14µM*	13%	0%[57.1 µM]	-9%[57.1 µM]	-16%
Cc1nc(N2CCC(C)CC2)c2oc3ccccc3c2n1	-19%	17%	9%	2%	-15%
COCCCC1CCN(C(=O)c2cc(COc3ccc(C)nc3)on2)CC1	28µM*	14%	0%	0%	-10%
O=C1S/C(=C\c2ccc(O)c([N+](=O)[O-])c2)C(=O)N1Cc1cccc([N+](=O)[O-])c1	nt	4%	9%[57.1 µM]	3%[57.1 µM]	-14%
CCc1cc2c(=O)c(-c3cnn(-c4ccccc4)c3)c(C)oc2c(CN2CCCCC2)c1O	28µM*	-5%	-9%	107%	-14%
COc1ccc(NC(=O)COC(=O)Cn2nnc3ccccc32)cc1	-4%	-2%	-1%	-6%	-17%
Cc1cc(NC(=O)c2cc(-c3ccccn3)nc3ccccc23)no1	-7%	7%	1%	-8%	-19%
CN(C)c1ccc(/C=C/c2sc3ccccc3[n+]2CCCCI)cc1	1%	nt	?	-10%	nt
Cc1cc(OC(C)C(=O)NC(Cc2c[nH]c3ccc(O)cc23)C(=O)O)c2c(C)c(C)c(=O)oc2c1 (stereo not drawn)	5%	-1%	11µM*	25%	-9%
Cc1ccc2cccc(SCC(=O)N3CCOCC3)c2n1	28µM*	-6%	26%[57.1 µM]	61%	0%
O=C(CSc1nnc(SCc2ccccc2)s1)N/N=C/C=C\c1ccco1	0%	-8%	45µM*	-2%	-21%
Cc1ccc2cccc(SCC(=O)NCc3ccco3)c2n1	14µM*	-6%	-1%	30%	-13%
c1ccc(-c2nc3ccccc3[nH]2)nc1	?	-42%	-11%	0%	-10%
CC(=O)N1N=C(c2c(-c3ccccc3)c3cc(Br)ccc3[nH]c2=O)CC1c1ccco1 (stereo not drawn)	-5%	15%	50µM*	5%	1%
CCN(CC)CC(C)(C)C(=O)/C=C/c1ccc(/C=C/C(=O)C(C)(C)CN(CC)CC)cc1	-1%	nt	2µM*	-11%	nt
C=CCN(CC=C)c1cnn(-c2nc3ccccc3[nH]2)c(=O)c1Cl	-15%	-25%	3%	12%	-2%
